A short description of experiment [1]: antimalarial activity against Dd2 strain (AID 2302;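 active = growth inhibition above 50% at the single 2 µM test dose, taken to imply half-maximal potency below 2 µM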;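 also: 0% = DMSO untreated growth and 100% = chloroquine plus artemisinin killed control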). The conditions noted are these: P. falciparum Dd2 in RBCs, LDH growth readout, 72 h; at 2 µM; hits give high values.
Experiment [2] is described as follows: HepG2 cytotoxicity, primary screen, cytotoxicity control for P. falciparum antimalarial project, cell-based, ATP luminescence (AID 2303;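 active = inhibition above 50%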;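 also: 0% = DMSO wells and 100% = digitonin-killed cells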). Particulars: HepG2 viability, 24-48 h, at 10 µM, hits give high values.
For experiment [3], the target named is L-lactate dehydrogenase (Plasmodium falciparum (isolate CDC / Honduras)) (UniProt Q27743). As to the kind of experiment: PfLDH activity inhibition – cell lysate, 3D7 strain, counter-screen for P. falciparum growth inhibition project (AID 2304).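 Also: 0% = vehicle and 100% = reference inhibitor.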 Particulars: P. falciparum 3D7 crude extract, LDH APAD/NBT absorbance; at 2 µM; hits give high values.
Chain of L-lactate dehydrogenase (Plasmodium falciparum (isolate CDC / Honduras)) (Q27743 whole entry, looked up): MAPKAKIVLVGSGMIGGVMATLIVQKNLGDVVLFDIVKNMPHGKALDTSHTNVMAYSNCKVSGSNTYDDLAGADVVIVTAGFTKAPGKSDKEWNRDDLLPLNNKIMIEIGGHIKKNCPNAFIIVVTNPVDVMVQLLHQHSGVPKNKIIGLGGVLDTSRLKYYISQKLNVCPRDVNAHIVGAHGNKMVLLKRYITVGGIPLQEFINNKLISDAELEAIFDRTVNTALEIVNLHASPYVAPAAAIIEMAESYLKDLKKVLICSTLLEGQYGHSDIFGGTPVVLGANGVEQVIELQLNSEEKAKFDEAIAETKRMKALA
Experiment [4] is described as follows: inhibition of 3D7 malaria parasite growth – strain 3D7 (AID 2306).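 Also: 0% = DMSO wells and 100% = chloroquine plus artemisinin control wells.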 Particulars: P. falciparum 3D7 erythrocytic growth, LDH absorbance, 72 h; at 2 µM; hits give high values.
Experiment [5] addresses Calcium-dependent protein kinase 1 (Plasmodium falciparum (isolate 3D7)) (UniProt P62344). As to the kind of experiment: PfCDPK1 kinase inhibitors, biochemical, TCAMS library (AID 1159585; cut-off not given, nearly all actives have IC50 up to about 0.98 µM;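 also: inhibitors leave more ATP so luminescence rises with inhibition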). Particulars: recombinant PfCDPK1, Kinase-Glo ATP depletion luminescence. In general terms: Kinase-Glo reads ATP consumption through a luciferase reaction.
The target in experiment [6] is Plasmodium falciparum protein kinase 6 (PK6, PF3D7_1337100) (UniProt Q8IDW1). Kind of experiment: PfPK6 kinase inhibitors, biochemical, TCAMS library (AID 1159586). Particulars: recombinant PfPK6, Kinase-Glo ATP depletion luminescence.
Chain of Plasmodium falciparum protein kinase 6 (PK6, PF3D7_1337100) (Q8IDW1 1-305): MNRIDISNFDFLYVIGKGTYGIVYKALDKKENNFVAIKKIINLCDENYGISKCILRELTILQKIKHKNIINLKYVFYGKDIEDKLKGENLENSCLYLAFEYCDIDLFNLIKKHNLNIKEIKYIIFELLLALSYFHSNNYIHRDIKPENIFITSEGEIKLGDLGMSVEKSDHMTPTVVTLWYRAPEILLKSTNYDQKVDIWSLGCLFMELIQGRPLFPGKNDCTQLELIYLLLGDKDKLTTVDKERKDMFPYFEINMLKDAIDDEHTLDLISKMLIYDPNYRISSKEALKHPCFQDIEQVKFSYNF
Experiment [7] deals with Protein kinase 7 (PK7), Plasmodium falciparum 3D7 (PF3D7_0213400) (UniProt Q7YTF7). Kind of experiment: inhibition of Plasmodium PK7 catalytic activity – biochemical, TCAMS antimalarial set, Kinase-Glo luminescence (AID 1159587). The conditions noted are these: recombinant PfPK7, Kinase-Glo ATP depletion luminescence.
Chain of Protein kinase 7 (PK7), Plasmodium falciparum 3D7 (PF3D7_0213400) (Q7YTF7 1-343): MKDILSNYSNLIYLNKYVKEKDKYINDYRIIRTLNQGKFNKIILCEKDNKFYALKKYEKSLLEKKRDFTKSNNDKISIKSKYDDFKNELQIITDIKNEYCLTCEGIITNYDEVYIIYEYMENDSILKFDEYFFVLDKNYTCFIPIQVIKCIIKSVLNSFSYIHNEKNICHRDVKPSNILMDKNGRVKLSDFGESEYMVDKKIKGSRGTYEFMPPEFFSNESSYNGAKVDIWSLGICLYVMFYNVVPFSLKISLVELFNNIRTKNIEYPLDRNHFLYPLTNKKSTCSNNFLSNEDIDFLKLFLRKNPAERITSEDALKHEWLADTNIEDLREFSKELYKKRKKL
The target of experiment [8] is Calcium-dependent protein kinase 4 (Plasmodium falciparum (isolate 3D7)) (UniProt Q8IBS5). Kind of experiment: PfCDPK4 kinase inhibitors, biochemical, TCAMS library (AID 1159588; cut-off not given, nearly all actives have IC50 up to about 0.91 µM). Particulars: recombinant PfCDPK4, Kinase-Glo ATP depletion luminescence.
Chain of Calcium-dependent protein kinase 4 (Plasmodium falciparum (isolate 3D7)) (Q8IBS5 whole entry, looked up): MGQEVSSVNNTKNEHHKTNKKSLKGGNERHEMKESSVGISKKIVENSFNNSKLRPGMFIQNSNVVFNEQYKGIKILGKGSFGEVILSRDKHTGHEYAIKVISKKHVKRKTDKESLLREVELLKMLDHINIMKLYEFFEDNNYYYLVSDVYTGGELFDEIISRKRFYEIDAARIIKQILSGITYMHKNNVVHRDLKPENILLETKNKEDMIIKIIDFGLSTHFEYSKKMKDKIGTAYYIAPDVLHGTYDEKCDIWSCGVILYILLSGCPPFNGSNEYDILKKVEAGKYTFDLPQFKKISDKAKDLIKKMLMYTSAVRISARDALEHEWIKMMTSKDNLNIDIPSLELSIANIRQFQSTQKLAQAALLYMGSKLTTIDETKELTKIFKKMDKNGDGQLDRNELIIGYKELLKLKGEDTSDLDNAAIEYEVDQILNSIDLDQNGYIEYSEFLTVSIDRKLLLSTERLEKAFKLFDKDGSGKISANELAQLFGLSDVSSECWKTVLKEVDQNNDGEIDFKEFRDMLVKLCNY

Structures are written as SMILES. Values without a mark were called inactive. For some of these results: Entries with a potency or affinity are not part of this list. Active and inactive are the calls of the source. Unless noted, no rule for the calls is given here.

Chain of Calcium-dependent protein kinase 1 (Plasmodium falciparum (isolate 3D7)) (P62344 whole entry, looked up): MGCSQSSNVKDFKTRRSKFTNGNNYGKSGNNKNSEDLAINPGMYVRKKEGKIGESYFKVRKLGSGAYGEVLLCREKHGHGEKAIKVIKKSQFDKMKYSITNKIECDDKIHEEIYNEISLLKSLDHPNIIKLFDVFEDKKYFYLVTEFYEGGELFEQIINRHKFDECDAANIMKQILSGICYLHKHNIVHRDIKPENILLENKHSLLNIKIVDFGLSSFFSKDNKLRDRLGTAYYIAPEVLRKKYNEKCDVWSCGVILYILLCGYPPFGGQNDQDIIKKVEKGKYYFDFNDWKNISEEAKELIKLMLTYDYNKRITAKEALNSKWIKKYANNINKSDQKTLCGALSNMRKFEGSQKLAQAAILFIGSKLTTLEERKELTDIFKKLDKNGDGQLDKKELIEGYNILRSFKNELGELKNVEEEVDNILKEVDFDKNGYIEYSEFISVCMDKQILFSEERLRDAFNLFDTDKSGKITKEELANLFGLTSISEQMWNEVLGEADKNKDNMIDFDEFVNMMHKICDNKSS

As usually defined, the inhibition is the drop in the measured response relative to a control, in per cent. `O=C(Cn1c(CCc2cccc(F)c2F)cc(=O)c2ccccc21)N(Cc1ccc(-c2ccc(C(F)(F)F)cc2)cc1)C1CCN(CCO)CC1`: the growth inhibition in experiment [1] was 84% (active); in experiment [4], 91% (active). Also, the results for the inhibition in experiment [2] and in experiment [3] were 82% (active) and 0%, respectively. Moreover, the outcome in experiment [5], in experiment [6], in experiment [7] and in experiment [8] was inactive.

Turning to `Cn1nccc1C(=O)NCCNCc1ccc(-c2ccc(-c3nc4ccccc4[nH]3)s2)cc1`, the growth inhibition in experiment [1] is 97% (active); in experiment [4], 101% (active). Further, the results for the inhibition in experiment [2] and in experiment [3] were 23% and -9%, respectively. Further, the outcome in experiment [5], in experiment [6], in experiment [7] and in experiment [8] was inactive.

Consider `COc1cc(C(=O)N2CCN(C(C)C)CC2)ccc1CN(C)CCCCN1CCN(c2cccc(Cl)c2Cl)CC1`, for which the growth inhibition in experiment [1] is 98% (active); in experiment [4], 101% (active). Besides, the inhibition was 79% (active) in experiment [2] and 6% in experiment [3]. The outcome in experiment [5], in experiment [6], in experiment [7] and in experiment [8] was inactive.

Turning to `COc1ccc(C=NNc2cc(C)nc3ccc(C)cc23)c2ccccc12`, the growth inhibition is 55% (active) in experiment [1] and 94% (active) in experiment [4]. Further, the inhibition in experiment [2] is 28%; in experiment [3], 4%. For the same molecule, the outcome in experiment [5], in experiment [6], in experiment [7] and in experiment [8] was inactive.

With `Cc1ccccc1NC1=NC(=S)N(c2cccc(C(F)(F)F)c2)C12CCC(C(C)(C)C)CC2` (stereo not given), the growth inhibition is 25% in experiment [1] and 95% (active) in experiment [4]. For the same molecule, the inhibition in experiment [2] was 9%; in experiment [3] it was 5%. Further, the result in experiment [5], in experiment [6], in experiment [7] and in experiment [8] was inactive.

`COc1ccc2c(c1)CCCC2C(C)NCC(O)c1cccc(C(F)(F)F)c1` (stereo not given): the growth inhibition in experiment [1] and in experiment [4] was 99% (active) each time. Further, the results for the inhibition in experiment [2] and in experiment [3] were 3% and -3%, respectively. Also, the outcome in experiment [5], in experiment [6], in experiment [7] and in experiment [8] was inactive.

With `NC1=NC(c2ccccc2)(c2ccccc2)C(=O)N1CCCCc1ccccc1`, the growth inhibition in experiment [1] is 81% (active); in experiment [4], 96% (active). Further, the figures for the inhibition in experiment [2] and in experiment [3] were 14% and -2%, respectively. Moreover, the result in experiment [5], in experiment [6], in experiment [7] and in experiment [8] was inactive.

For the molecule `COc1ccc2nccc(NN=Cc3cccc([N+](=O)[O-])c3)c2c1`, the growth inhibition in experiment [1] is 98% (active); in experiment [4] it was 100% (active). The inhibition in experiment [2] is 4%; in experiment [3] it was -8%. Besides, the outcome in experiment [5], in experiment [6], in experiment [7] and in experiment [8] was inactive.

As for `COc1ccc(-c2cccc(NC(=O)c3cccc(C#N)c3)c2)cc1CNC(C)C`, the values for the growth inhibition in experiment [1] and in experiment [4] were 51% (active) and 101% (active), respectively. Also, the inhibition was 22% in experiment [2] and 0% in experiment [3]. Further, the outcome in experiment [5], in experiment [6], in experiment [7] and in experiment [8] was inactive.

Consider `CCc1ccccc1NC(=O)CN1CCN(c2ncnc3scc(-c4ccc(F)cc4)c23)CC1`, for which the growth inhibition was 62% (active) in experiment [1] and 83% (active) in experiment [4]. Moreover, the values for the inhibition in experiment [2] and in experiment [3] were 6% and -2%, respectively. Further, the result in experiment [5], in experiment [6], in experiment [7] and in experiment [8] was inactive.

For `O=C(NC(=S)Nc1cc(C(F)(F)F)cc(C(F)(F)F)c1)c1ccc(Cl)cc1`, the values for the growth inhibition in experiment [1] and in experiment [4] were 99% (active) and 96% (active), respectively. The inhibition in experiment [2] is 31%; in experiment [3], 0%. In addition, the result in experiment [5], in experiment [6], in experiment [7] and in experiment [8] was inactive.

With `Cc1cccc2[nH]c(-c3cccc(-c4ccc(NC(=O)C5CCCO5)cc4)c3)nc12` (stereo not given), the growth inhibition in experiment [1] is 13%; in experiment [4] it was 91% (active). In addition, the results for the inhibition in experiment [2] and in experiment [3] were 10% and -4%, respectively. Besides, the outcome in experiment [5], in experiment [6], in experiment [7] and in experiment [8] was inactive.

Take `CCCN1CCN(c2cc(NCC)c3c4c(onc24)-c2ccccc2C3=O)CC1`: the growth inhibition was 11% in experiment [1] and 96% (active) in experiment [4]. Moreover, the inhibition is 4% in experiment [2] and 6% in experiment [3]. Also, the result in experiment [5], in experiment [6], in experiment [7] and in experiment [8] was inactive.

For `O=[N+]([O-])c1ccccc1C=NNc1ccnc2cc(Cl)ccc12`, the values for the growth inhibition in experiment [1] and in experiment [4] were 89% (active) and 101% (active), respectively. For the same molecule, the inhibition was -5% in experiment [2] and 3% in experiment [3]. Also, the result in experiment [5], in experiment [6], in experiment [7] and in experiment [8] was inactive.

In the case of `Cc1cc(OCC2CCN(c3ncc(C(=O)Nc4ccccc4)cc3Cl)CC2)ccc1F`, the growth inhibition was 87% (active) in experiment [1] and 91% (active) in experiment [4]. Besides, the inhibition in experiment [2] is 27%; in experiment [3], -2%. Also, the result in experiment [5], in experiment [6], in experiment [7] and in experiment [8] was inactive.

For the molecule `Cc1nnsc1C(=O)Nc1cccc(-c2ccc(-c3nc4ccc(F)cc4[nH]3)s2)c1`, the growth inhibition is 22% in experiment [1] and 89% (active) in experiment [4]. In addition, the inhibition in experiment [2] is 62% (active); in experiment [3] it was 4%. In addition, the result in experiment [5], in experiment [6], in experiment [7] and in experiment [8] was inactive.

Regarding `O=C(NC1CCCCC1)N(Cc1ccc(-c2ccc(CNC3CCCC3)cc2)cc1)C1CCN(Cc2ccccc2)CC1`, the growth inhibition is 86% (active) in experiment [1] and 99% (active) in experiment [4]. The figures for the inhibition in experiment [2] and in experiment [3] were 31% and 3%, respectively. Also, the outcome in experiment [5], in experiment [6], in experiment [7] and in experiment [8] was inactive.

`Cc1cc(=O)[nH]c(/N=C(/N)NOCCCc2ccccc2)n1`: the results for the growth inhibition in experiment [1] and in experiment [4] were 4% and 100% (active), respectively. The inhibition is -4% in experiment [2] and 3% in experiment [3]. The outcome in experiment [5], in experiment [6], in experiment [7] and in experiment [8] was inactive.

In the case of `Cc1ccc2c(OCCN3CCC(Cc4ccc5c(c4)NC(=O)CO5)CC3)cc(F)cc2n1`, the growth inhibition was 21% in experiment [1] and 89% (active) in experiment [4]. The figures for the inhibition in experiment [2] and in experiment [3] were 24% and -2%, respectively. The outcome in experiment [5], in experiment [6], in experiment [7] and in experiment [8] was inactive.

With `COc1cccc(NC(=O)c2ccc(NCCCN3CCC(C)CC3)c([N+](=O)[O-])c2)c1`, the growth inhibition is 46% in experiment [1] and 100% (active) in experiment [4]. In addition, the values for the inhibition in experiment [2] and in experiment [3] were 9% and -6%, respectively. Further, the result in experiment [5], in experiment [6], in experiment [7] and in experiment [8] was inactive.
